Source: PubChem BioAssay
Most compounds without a hit are left out; they make up all but 7.4% or so of the library.
SMN2 splice enh: qHTS Assay for Enhancers of SMN2 Splice Variant Expression. HEK293 SMN2-luciferase splicing reporter, luminescence, 30-36 h. Potency, µM (top dose mostly 46.1 µM), for inactives: at the highest dose activity change, positive = activation, usual class: activators. 2.8% of 210,000 active; further: % of control where 0% means no effect; nearly all actives have a fitted effect of over 55% in size
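HEK293 cells carry an SMN2 minigene-luciferase reporter in which exon 7 inclusion puts luciferase in frame. Cells were seeded at 2000 cells/well, attached for 10-12 hours, then exposed to compounds for 30-36 hours at 37C before ONE-Glo luminescence.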
Rab9 prom act: qHTS Assay for Rab9 Promoter Activators | AID 485297, 2010 | 2.8% of 320,000 active | Huh7 Rab9 promoter-luciferase reporter, luminescence, 24 h | Potency, µM (titrated, usually from 9.22 µM), for the others: top-dose activation, negative = inhibition, usual class: activators; further: % of control where 0% means no effect; nearly all actives have a fitted effect of over 60% in size
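Using Huh7 cells stably transfected with Rab9 promoter–luciferase, compounds were incubated 24 h at 37 °C, 5% CO2; luciferase luminescence was read 10 min after reagent addition.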
NPC1 promoter act: qHTS Assay for NPC1 Promoter Activators. 2.4% of 320,000 active. Potency, µM (doses to about 9.22 µM), without a hit: top-dose activation, hits mostly activators. Huh7 NPC1 promoter luciferase reporter, 24 h; further: % of control where 0% means no effect; nearly all actives have a fitted effect of over 60% in size
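NPC1 promoter–luciferase Huh7 cells; 24 h compound; luminescence.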
FLuc modulator: qHTS profiling assay for firefly luciferase inhibitor/activator using purifed enzyme and Km concentrations of substrates (counterscreen for miR-21 project); Luciferin 4-monooxygenase (Photinus pyralis), P08659; purified FLuc, Km substrates, luminescence inhibition; Potency, µM (top dose mostly 57.5 µM), for the others: top-dose activity change, negative = inhibition, most hits filed as inhibitors; 6.9% of 360,000 active; AID 588342, 2011;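 further: plate controls were vehicle for no effect and reference inhibitor for full effect; nearly all actives have a fitted effect of over 55% in size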
Target sequence (P08659 whole entry, looked up): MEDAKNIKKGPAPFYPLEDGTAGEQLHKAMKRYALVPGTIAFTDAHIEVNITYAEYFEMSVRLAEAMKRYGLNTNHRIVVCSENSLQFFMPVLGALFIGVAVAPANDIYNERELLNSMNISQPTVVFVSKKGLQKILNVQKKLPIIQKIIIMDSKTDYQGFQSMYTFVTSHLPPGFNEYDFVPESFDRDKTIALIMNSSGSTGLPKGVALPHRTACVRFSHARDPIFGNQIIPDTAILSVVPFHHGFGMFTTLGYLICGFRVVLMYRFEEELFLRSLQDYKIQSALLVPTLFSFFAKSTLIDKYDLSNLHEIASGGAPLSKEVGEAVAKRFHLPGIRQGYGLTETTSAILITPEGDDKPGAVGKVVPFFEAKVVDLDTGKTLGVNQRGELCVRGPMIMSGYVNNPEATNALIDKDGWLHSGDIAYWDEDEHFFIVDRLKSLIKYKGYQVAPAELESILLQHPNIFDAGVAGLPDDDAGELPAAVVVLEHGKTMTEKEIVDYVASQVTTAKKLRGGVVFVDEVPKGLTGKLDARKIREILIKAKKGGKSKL
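Purified P. pyralis luciferase (10nM final) with 10uM D-luciferin and 10uM ATP (Km levels) in 50mM Tris acetate pH 7.5, 10mM Mg acetate, 0.01% Tween-20, 0.05% BSA; qHTS 6-point titration, ~60 µM downward; luminescence read.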
ELG1 genotoxic: qHTS screen for small molecules that induce genotoxicity in human embryonic kidney (HEK293T) cells expressing luciferase-tagged ELG1 | 1.3% of 330,000 active | Potency, µM (series often up to 46 µM), inactives show at the highest dose activity change, positive = activation, most hits filed as activators | HEK293T ELG1-luciferase reporter, luminescence, 16 h; further: % of control where 0% means no effect; nearly all actives have a fitted effect of over 60% in size
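Screening used a luciferase reporter fused to human ELG1 in HEK293T cells. Luminescence was read on a CCD plate imager after 16 hr exposure and 30 min ONE-Glo incubation.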
An asterisk follows results filed as active; ? = inconclusive; nt = no result given; [ ] = another dose, or the depositor's remark. The call rests on the fitted dose curve; in most records, active means well fitted curve in the direction sought with a large enough effect; inconclusive means small, poorly fitted or top-dose-only effect, or another doubt; inactive means no such curve, though single readings can be large; an effect the other way counts as inactive or inconclusive. Potency means the concentration at half of the fitted maximal effect.

SMILES	SMN2 splice enh	Rab9 prom act	NPC1 promoter act	FLuc modulator	ELG1 genotoxic
O=C(NCc1ccccn1)c1cc(-c2ccccc2)nc2ccccc12	-5%	1%	-2%	17µM*	-2%
CC(C)c1cc(C(=O)Nc2sc3c(c2C#N)CCC3)no1	2%	20%	-2%	3%	0%
O=C(Nc1cccc(C(F)(F)F)c1)N1CCC(CN2CCCCCC2)CC1	nt	nt	nt	-2%	nt
CCn1c(O)c(C=C2N=c3ccccc3=N2)sc1=S	-13%	1%	-1%	2%	0%
CCc1ccc(NC(=O)C(=O)c2cn(CC(=O)N3CCCCC3)c3ccccc23)cc1	3%	-2%	0%	9.5µM*	-2%
Cc1cccc(C(=O)N2c3ccccc3C(=O)OC2c2ccc3c(c2)OCO3)c1 (stereo not drawn)	?	4%	17%	-11%	6%
S=c1[nH]nc(Nc2cccc3ccccc23)s1	nt	1%	-2%	?	2%
CCSc1nnc(NC(=O)C2CSC3(C)CCC(=O)N23)s1 (stereo not drawn)	nt	nt	nt	nt	0%
COc1ccc(Nc2nnc(SCC(=O)c3cc(C)n(CC4CCCO4)c3C)s2)cc1 (stereo not drawn)	-27%	9%	9%	3.8µM*	2%
Cc1ccc(O)c(NC(=O)c2cc([N+](=O)[O-])ccc2Cl)c1	-82%	-8%	0%	0%	-15%
Cc1ccc2nc(SC(C)C(=O)NCc3ccc4c(c3)OCO4)[nH]c2c1 (stereo not drawn)	nt	0%	-2%	3%	-2%
COc1ccc(OCc2cc(C(=O)N3CCCN(C(C)=O)CC3)no2)c(Cl)c1	nt	30%	?	27µM*	?
O=C(c1ccccc1F)N1CCCc2ccccc21	nt	-1%	0%	-20%	6%
Oc1ccc(N=Nc2ccccc2-c2nn[nH]n2)c(O)c1	nt	-2%	-2%	?	0%
Cc1ccc(C)c(N2CCN(C(=O)c3ccc(NC(=O)c4nsc5ccccc45)cc3)CC2)c1	nt	nt	nt	17µM*	nt
Cc1cccc2cc(/C=N/NC(=O)c3ccncc3)c(Cl)nc12	nt	-2%	-6%	-1%	-1%
CC(=O)Cc1nsc(NC(=O)c2ccc(-c3cccc(C(F)(F)F)c3)o2)n1	?	1%	0%	9.5µM*	-3%
CCCC(=O)Nc1cccc(-c2nc3ccccc3c(=O)o2)c1	nt	17%	1%	1.3µM*	-4%
CN(Cc1c(F)cccc1Cl)C(=O)c1ccc(NC(=O)CC2SC(N3CCCC3)=NC2=O)cc1 (stereo not drawn)	nt	-3%	-3%	6%	-2%
Cc1ccnc(NC(=O)C2COc3ccccc3O2)c1 (stereo not drawn)	?	3.5µM*	2.8µM*	9.5µM*	?
COc1cc(/C=C2\SC(=O)NC2=O)ccc1OCC(=O)N1CCOCC1	nt	nt	nt	nt	1%
COc1ccc2cc(C(=O)N/N=C/c3cc(OC)c(OC)c(OC)c3)[nH]c2c1	nt	-2%	1%	6.7µM*	-6%
COc1ccc(NC(=O)c2ccc(C)cc2)c(OC)c1	18µM*	?	?	5.4µM*	?
O=C(COc1ccc(F)cc1Cl)Nc1cccc(S(=O)(=O)N2CCCC2)c1	nt	3%	-1%	13µM*	0%
COc1ccc(Nc2nnc(SCC(=O)c3cc4ccccc4o3)s2)cc1	nt	2%	20%	-17%	2%
SMILES	SMN2 splice enh	Rab9 prom act	NPC1 promoter act	FLuc modulator	ELG1 genotoxic
Cc1ccc(-c2cc(C(=O)NCc3cnn(C)c3)c3cc(Br)ccc3n2)cc1	-3%	24%	4%	1.1µM*	?
Cc1ccc(-c2csc(-c3nc(-c4ccc(Br)s4)cs3)n2)cc1	-1%	nt	nt	-1%	nt
Cc1ccc(OCc2nc(-c3ccccn3)n[nH]2)cc1	?	?	?	24µM*	7%
CSCCC(=O)N1CCCC(CNC(=O)c2ccc(-c3ccccc3)cc2)C1 (stereo not drawn)	-14%	0%	-2%	12µM*	-2%
CNC(=O)c1[nH]cnc1C(=O)NCC(=O)OCc1ccccc1	nt	0%	2%	-2%	4%
CN(C)/C=C1\C(=O)N(c2ccc([N+](=O)[O-])cc2)N=C1c1ccccc1	?	5.6µM*	?	?	9.2µM*
Cc1ccc(C(=O)Nc2ccc3c(c2)nc(CCNC(=O)c2ccco2)n3C)cc1	nt	3.5µM*	3.5µM*	?	?
C#CCOCCOCCOCCNc1nc(N2CCN(C(=O)[C@H]([C@@H](C)CC)n3cc([C@@H](N)CO)nn3)CC2)nc(N2CCN(C(=O)[C@H](CCCCN)n3cc([C@@H](N)CC(C)C)nn3)CC2)n1	nt	-5%	-4%	0%	1%
Cc1cc(C)c(S(=O)(=O)Nc2ccc(-c3ccc(N4CCCCCC4)nn3)cc2)cc1C	nt	nt	nt	-18%	nt
COc1ccc(NC(=O)CSCC(=O)Nc2nnc(C)s2)cc1	nt	-6%	0%	1%	11%
O=C(CCSc1ccccc1)N1CCN(c2ccccc2)CC1	22µM*	2.8µM*	2.8µM*	19µM*	?
Cc1nc2nc(-c3ccco3)nn2c(C)c1Cl	35µM*	0%	10%	-19%	-1%
CCC(CO)NCc1ccc(OCC(O)c2ccccc2)c(OC)c1 (stereo not drawn)	nt	6%	-2%	3%	-11%
Nc1c(-c2cccc(Cl)c2)cnn1-c1ccccc1	nt	?	?	17µM*	18%
CCOc1ccccc1/C=N/NC(=O)c1cc(C(C)C)[nH]n1	nt	0%	3%	?	4%
CCN(CC)c1cc(C)c2cc(NC(=O)/C=C/c3ccc(C)cc3)ccc2n1	-9%	nt	nt	-13%	nt
COc1ccc2c(c1)CC/C(=C/c1ccccn1)C2=O	nt	?	?	5.4µM*	15%
Cc1ccccc1Nc1nnc(SCC(=O)Nc2ccccc2[N+](=O)[O-])s1	-3%	18%	-1%	-14%	-1%
CCCCN(C(=O)c1ccc(C)cc1)c1c(N)n(CCC)c(=O)[nH]c1=O	nt	2%	-3%	2%	0%
COc1cccc(CNCc2cccnc2)c1OCc1ccccc1	nt	2%	-3%	1%	-4%
N#C/C(=N\Nc1ccccc1)C(=N)N1CCOCC1	76%	5%	5%	?	1%
Cc1cc(NC(=O)CSc2ccccn2)cc(NC(=O)CSc2ccccn2)c1	nt	5%	0%	4%	-7%
COc1ccc(C(=O)NC(=O)Nc2ncccc2C)cc1	?	3.5µM*	?	17µM*	?
Cc1ccc2nc3ccc(N4CCCC4)nn3c(=O)c2c1	16µM*	1.6µM*	2.2µM*	11µM*	?
Cc1cc(C)cc(NC(=O)c2ccc(CSc3nnc(C)s3)cc2)c1	0%	10%	3%	7.6µM*	8%
COc1ccc2cc(-c3csc(-c4cccnc4)n3)ccc2c1	13µM*	?	3.2µM*	2.1µM*	13µM*
COc1cc(OC)c(NC(=O)c2cccc(F)c2)cc1Cl	9%	2%	1%	-15%	-4%
